Consider 53 compounds from PubChem BioAssay AID504834 (National Center for Advancing Translational Sciences (NCATS), 2011).

Structures are written as SMILES. Among all 320,000 compounds or so, about 22,000 (6.9%) were called active. Inconclusive results (about 27%) are left out. For the sample, actives were picked, then their nearest neighbours and some compounds at random. Values without a mark were called inactive. Calls follow the shape of the dose curve; as a rule, active = well fitted inhibition curve with a large enough effect; inconclusive = small, poorly fitted or top-dose-only effect, or another doubt; inactive = no such curve, though single readings can be large or run the other way.
% is scaled to controls: 0 for no effect and ±100 for the full control effect; potency is read from the fitted curve at half-maximal effect.

This assay is described as follows: Primary qHTS for delayed death inhibitors of the malarial parasite plastid, 96 hour incubation. The following applies: P. falciparum luciferase reporter growth; series mostly up to 28.7 µM; activity change, negative = inhibition: at the top concentration. From the text:
The goal of this screen is to discover new antimalarial compounds that act by inhibiting the development of the apicoplast in the malarial parasite Plasmodium falciparum. The biochemical processes that make this organelle essential for erythrocytic stage parasites are not well understood. However, antibiotics such as azithromycin and tetracycline, which target the apicoplast translational machinery, have a potent antimalarial effect.
We have developed a cell-based assay that measures parasite growth based on the expression of an integrated copy of a firefly luciferase reporter. To detect small molecules that cause this "delayed death" phenotype, erythrocytes infected with the luciferase-expressing parasites were incubated with compounds for either one or two generations, corresponding to 48 and 96 hours, respectively. Compounds that inhibit parasite growth in the second generation, but not the first, should be enriched in antimalarials that target the apicoplast. Growth inhibition is detected by a decrease in luciferase activity.
Assay Provider: David Fidock and Eric Ekland, Columbia University
Keywords: NIH Roadmap, MLPCN, MLI, MLSMR, qHTS, NCGC, qHTS, malaria, luciferase, viability
Four microliters of infected erythrocytes (2% hematocrit, 0.05% parasitemia final concentration) in culture medium were dispensed and the plates incubated for 96 hours at 37 C in 5% CO2. Two microliters of luciferase detection reagent was added and luminescence was detected by a ViewLux (PerkinElmer) reader.
As to `CC(C)N(Cc1ccccc1)C(=O)COC(=O)c1ccccc1SCC(=O)N1CCCC1`, the “activity change, negative = inhibition” value was -14.6%.
Take `COC(=O)c1c(C)[nH]c(C(=O)NCCc2ccc(S(N)(=O)=O)cc2)c1C`: the “activity change, negative = inhibition” value is 10.3%.
Take `Cc1ccccc1C1=NC(C(F)(F)F)(C(F)(F)F)c2c(n(-c3ccc(F)cc3)c(=O)[nH]c2=O)N1`: the Potency is 11.7 µM (active).
For the compound `Cc1cc2ccccc2n1CCC(=O)O`, the “activity change, negative = inhibition” value is 29%.
Consider `CCOC(=O)N1CCN(Cc2nc3ccc([N+](=O)[O-])cc3c(=O)n2-c2cccc(OC)c2)CC1`, for which the Potency is 2.33 µM (active).
Regarding `COc1ccc([C@H]2CC(=O)C=C(c3ccc(OC(F)(F)F)cc3)C2)cc1OC`, the Potency is 11.7 µM (active).
For `O=C(/C=C/c1ccccc1[N+](=O)[O-])NCC1CCCO1` (stereo not drawn), the “activity change, negative = inhibition” value is 0%.
Same read-out and setting: the value for `O=[N+]([O-])c1cccc2ncccc12` was 2.85%; that for `CCC(CC)C(=O)Nc1c2c(nn1-c1ccc(C)cc1)CS(=O)(=O)C2` was -17.7%.
Same read-out and setting: the value for `COCC1CCN(C(=O)c2ccc3oc(Cc4ccccc4)nc3c2)C1` (stereo not drawn) was 24.6%.
As to `CCOC(=O)[C@@H]1[C@H]2COc3ccc(Br)cc3[C@H]2N2C(=O)N(c3ccc(Cl)cc3)C(=O)[C@@]12C`, the Potency was 11.7 µM (active).
For the compound `CCOc1ccc(NC(=O)Nc2ccc(N(C)C(C)=O)cc2)cc1`, the Potency is 16.5 µM (active).
Consider `CC(C)C[C@@H](COc1ccccc1)N1CCN(CC(C)C)CCC1=O`, for which the Potency is 11.7 µM (active).
In the case of `O=C(O)c1ccc2c(=O)n3c(nc2c1)/C(=C/c1ccc(Cl)c([N+](=O)[O-])c1)CC3`, the “activity change, negative = inhibition” value is -21.2%.
Still for that read-out and setting: with `COc1cccc(NC(=O)NCCN2CCCCC2)c1` the figure was -37%; with `Cc1cc([N+](=O)[O-])ccc1NC1CCCC1`, 33.7%.
As for `CCOC(=O)c1c(-c2ccc(C)cc2)csc1/N=C(\C)C1=C(O)c2ccccc2C1=O`, the “activity change, negative = inhibition” value is -6.18%.
The same measure, in the same setting: with `CCc1cccc(NC(=O)COC(=O)c2cc(=O)c3ccccc3o2)c1` the figure was 20.8%; with `CCCCn1c(N)c(N(CCOC)C(=O)c2cccc(S(=O)(=O)N(C)c3ccccc3)c2)c(=O)[nH]c1=O`, -3.71%.
For the compound `O=c1oc2c(CN3CCCCC3)c(O)ccc2c2c1CCCCC2`, the Potency was 10.4 µM (active).
`c1ccc(-c2nnc(N3CCOCC3)c3ccccc23)cc1`: the “activity change, negative = inhibition” value is 16.1%.
As for `CC(=O)Nc1ccc(S(=O)(=O)Nc2ccc(N3CCOCC3)c(F)c2)cc1`, the “activity change, negative = inhibition” value was -18.2%.
For the compound `CC(Sc1nnc(-c2cccs2)n1C1CC1)C(=O)NCC1CCCO1` (stereo not drawn), the “activity change, negative = inhibition” value was 24.7%.
Still for that read-out and setting: the value for `CCN1CCN(c2nc3c(c(=O)[nH]2)CCC3)CC1` was 8.13%; that for `CC(=O)Nc1cccc(C(=O)OCC(=O)c2ccc3c(c2)OCO3)c1` was 290%.
In the case of `CCOc1ccc(-c2cc(C)[n+](CCN(CC)CC)c(-c3ccc(OCC)cc3)c2)cc1`, the Potency is 0.37 µM (active).
As to `Cc1ccc(S(=O)(=O)NCC2CCC(C(=O)N3CCOCC3)CC2)cc1` (stereo not drawn), the “activity change, negative = inhibition” value was 5.81%.
For `O=C(NNC(=O)C1CCC1)c1ccccc1`, the “activity change, negative = inhibition” value is 11.8%.
Regarding `COC(=O)c1ccccc1NC(=O)CSc1nnnn1C`, the “activity change, negative = inhibition” value is -13.6%.
On the same count and under the same terms, with `COc1cccc(N2CCN(CC(=O)Nc3ccnn3C3CCCC3)CC2)c1` the figure was -13.9%.
For `COc1ccc(CNC(=O)C2CCN(S(C)(=O)=O)CC2)cc1`, the “activity change, negative = inhibition” value was -5.46%.
Regarding `O=C(Nc1ccncc1)c1ccc([N+](=O)[O-])cc1Cl`, the “activity change, negative = inhibition” value is 38.2%.
`COC(=O)c1cn(-c2ccccc2)nc1-c1cccnc1`: the Potency is 7.38 µM (active).
With `CC(C(=O)c1ccc(-c2ccccc2)cc1)[n+]1cccc(Br)c1` (stereo not drawn), the Potency was 2.33 µM (active).
Consider `COc1cc2c(cc1OC)C(C(=O)NCc1ccco1)C1c3ccccc3CCN1C2=O` (stereo not drawn), for which the Potency was 3.29 µM (active).
In the case of `COc1cc(CC(=O)N2CCC(n3nccc3NC(=O)C3CC3)CC2)cc(OC)c1OC`, the “activity change, negative = inhibition” value is 22.8%.
The same measure, in the same setting: with `COc1ccc(S(=O)(=O)Nc2cc(C)on2)cc1NC(C)=O` the figure was 8.11%.
With `N#Cc1c(C(F)(F)F)cc(-c2ccccc2)nc1SCC(=O)N1CCOCC1`, the “activity change, negative = inhibition” value was 20.9%.
Same read-out and setting: the value for `CCOC(=O)CN/C=C(\C#N)c1ccc(F)cc1` was 10.4%.
Regarding `O=C(NC(=O)c1ccccc1)NC(=O)c1ccccc1`, the “activity change, negative = inhibition” value is -27.2%.
Still for that read-out and setting: with `Clc1cccc(-c2nc(NCC3CCCO3)c3ccccc3n2)c1` (stereo not drawn) the figure was 37.3% [at 5.75 µM].
Turning to `CCCCn1c(N)c(N(CCC(C)C)C(=O)COC(=O)c2cccnc2OCC)c(=O)[nH]c1=O`, the “activity change, negative = inhibition” value was 52.6%.
Still for that read-out and setting: the value for `CCOC(=O)c1cc(NC(=O)c2ccc(Cl)cc2)c(=O)oc1-c1ccccc1` was 0%; that for `Cc1cccn2c(=O)c(/C=C(\C#N)C(N)=O)c(N3CCCCCC3)nc12` was -27%.
Same read-out and setting: the value for `COc1ccccc1N1CCN(CC(=O)NC(=O)NCc2ccco2)CC1` was 27.5%.
On the same count and under the same terms, with `O=C(CN(C(=O)c1csnn1)c1cccc(Cl)c1)NC1CCCC1` the figure was 45.8%; with `Oc1c(Cl)cc(Cl)cc1/C=N/c1ncn[nH]1`, 13.7%.
For the compound `COc1ccccc1CN(C)C(=O)c1cc2ccccc2o1`, the “activity change, negative = inhibition” value was -19.2%.
In the case of `CC(C)(c1ccccc1)c1ccc(OCCN2CCCC2)cc1`, the “activity change, negative = inhibition” value was 109%.
Still for that read-out and setting: with `Cn1cnc2c1c(=O)n(Cc1c(Cl)cccc1Cl)c(=O)n2C` the figure was -6.67%; with `Cc1cccc(C2=N/C(=C/c3cccs3)C(=O)O2)c1`, -19.3%; with `CCn1ccnc1CN(C)C(=O)c1ccc2nc(Cc3ccc(OC)cc3)oc2c1`, -22.5%.
For the compound `Cc1nc(C)c2c(c1C(F)(F)F)-c1ccccc1C2(F)F`, the Potency was 11.7 µM (active).
